Reference: a collection of fitness landscapes (doi:10.1016/j.celrep.2020.107928)
In all, about 81,000 sequences were measured (“one-hybrid fitness for binding parS DNA”: median about -0.17, highest 2% from about 0.51 on). This excerpt belongs to a sample that is enriched for the highest values.

B1: Caulobacter ParB omega fusion; a variant is named by its letters at X, in order, B8GW30 (parent)
chain: MESVVVGEPGMSEGRRGLGRGLSALLGEVDAAPAQAPGEQLGGSREAPIEILQRNPDQPRRTFREEDLEDLSNSIREKGVLQPILVRPSPDTAGEYQIVAGERAWRAAQRAGLKTVPIMVRELDDLAVLEIGIIENVQRADLNVLEEALSYKVLMEKFERTQENIAQTIGKSXSHVANXMRLLXLPDEVQSYLVSGELTAXHARAIAAAADPVALAKQIIEGGLSVRETEALARKAPNLSAGKSKGGRPPRVKDTDTQALESDLSSVLGLDVSIDHRGSTGTLTITYATLEQLDDLCNRLTRGI

Variants of: B1
Assay: one-hybrid fitness for binding parS DNA (scaled: cognate 1, non-cognate 0); higher = stronger binding
Details: with parS DNA site
Procedure, shortened: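 Caulobacter ParB libraries with four specificity codons randomised were screened by bacterial one-hybrid selection in the E. coli USO strain, using a HIS3 reporter whose site lies 19 bp from the promoter. Selection ran for 48 hours at 37°C on M9 lacking histidine, with 0.1 mM IPTG and 5 mM 3-AT. Plasmids were Illumina-sequenced before and after selection, three replicate libraries were pooled, and variants with under 10 reads were dropped. Fitness is the log change in each variant's read ratio to wild type, rescaled against the cognate and non-cognate sites.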

one-hybrid fitness for binding parS DNA, 0.857:
RHNT

one-hybrid fitness for binding parS DNA, 0.888:
RMCT

one-hybrid fitness for binding parS DNA, 0.812:
RIPS

one-hybrid fitness for binding parS DNA, 0.258:
RCLH

one-hybrid fitness for binding parS DNA, 0.422:
RMVN

one-hybrid fitness for binding parS DNA, 0.616:
RRHC

one-hybrid fitness for binding parS DNA, 0.447:
RICN

one-hybrid fitness for binding parS DNA, 0.727:
RYRA

one-hybrid fitness for binding parS DNA, 0.356:
RKKN

one-hybrid fitness for binding parS DNA, 0.745:
RNMC

one-hybrid fitness for binding parS DNA, 0.809:
RSCT

one-hybrid fitness for binding parS DNA, 0.212:
RYPA

one-hybrid fitness for binding parS DNA, 0.375:
RFCN

one-hybrid fitness for binding parS DNA, 0.299:
RNMN

one-hybrid fitness for binding parS DNA, 0.913:
RCCT

one-hybrid fitness for binding parS DNA, 0.539:
RYGA

one-hybrid fitness for binding parS DNA, 0.545:
RYHA

one-hybrid fitness for binding parS DNA, ≤ 0.2:
KPYW
DMSV
RTSP
RTLP
RTSH
CTCV
NAVT
MEVR
QGIP
IPHS
RSLD
RPLS
TPGP
ASSQ
LTSY
PADA
RMVD
LRAY
TDIK
WVHG
RCEL
THTA
PWVT
RVMP
RVMD
RVML
RVMH
KMVW
WMRR
ALEF
ADCS
VPDS
AAKA
VWKI
LDDF
NYSA
EYSA
NYLA
DYKA
LTIQ
LMSQ
GCEC
QYSE
MSRC
AYGA
NYRA
PYQA
SYQA
SYGA
KHQR
QHCK
PRPC
YWNN
YYMS
ILCT
TTSA
TDNY
RGND
RGDP
RGNP
RGDN
NNTG
LAFI
TKPY
ASRG
TAAN
VRSP
TLKS
RIID
RIPD
RIPH
RIIP
QKRS
YTMT
HPWL
RNKQ
RNKK
RNVK
RNVQ
MYPT
REFV
RNML
RNMP
RNMF
RNMH
RNMK
RNMD
GRCA
PERA
TDEN
YRHT
VWAT
VNSR
FTWC
RYFD
RYAD
NHVC
AYMK
PDKP
YYNR
TQLI
KLHC
YNTM
RHNI
RKVH
QPGI
QTTR
DASR
WTNT
MFKT
CHQS
PYYS
RHNE
RHDR
RHDK
RHNQ
TAQY
WPVT
QWVG
YAIL
KTMW
TMYG
RLKQ
RLVR
TPAN
FQLR
LNTV
MPHS
CAAN
RMHK
RRHQ
REHC
RMHL
RPHC
RDHC
RRHF
MHLM
TNRP
MWSS
SVES
RKCP
RHCP
RHCH
RRCD
RRCP
PGNH
VCRG
IYRT
LYPG
CREE
CEDV
YGYI
FTNL
MSES
RPCS
RFCP
RTCP
PMLA
LCAF
IIKG
WMTR
RCFL
LMPT
VVHG
EKSI
RMCP
RACP
RMCD
CVLT
RWPM
GPYM
RKFF
RKAQ
AFRC
LDSE
NVKW
VMRY
RPCT
RECT
RDCT
RMCL
YHLN
EVTM
RFLI
QHYD
IDQR
NLHV
MGRC
RPEA
TIMD
PRLC
MSLL
FHAL
SRDG

one-hybrid fitness for binding parS DNA, 0.363:
RKFY

one-hybrid fitness for binding parS DNA, 0.432:
RMKN

one-hybrid fitness for binding parS DNA, 0.257:
RSHF

one-hybrid fitness for binding parS DNA, 0.454:
RFEA

one-hybrid fitness for binding parS DNA, 0.457:
RLCN

one-hybrid fitness for binding parS DNA, 0.306:
RACH

one-hybrid fitness for binding parS DNA, 0.24:
RMKH
RICH

one-hybrid fitness for binding parS DNA, 0.289:
RTCH

one-hybrid fitness for binding parS DNA, 0.967:
RKVS

one-hybrid fitness for binding parS DNA, 0.295:
RLVM

one-hybrid fitness for binding parS DNA, 0.266:
RTYH

one-hybrid fitness for binding parS DNA, 0.264:
RKAM

one-hybrid fitness for binding parS DNA, 0.608:
RYLA

one-hybrid fitness for binding parS DNA, 0.256:
RYFF

one-hybrid fitness for binding parS DNA, 0.792:
RYFT

one-hybrid fitness for binding parS DNA, 0.443:
RSLN

one-hybrid fitness for binding parS DNA, 0.542:
RAVA

one-hybrid fitness for binding parS DNA, 0.938:
RHCS

one-hybrid fitness for binding parS DNA, 0.562:
RYQA

one-hybrid fitness for binding parS DNA, 0.22:
RLCH

one-hybrid fitness for binding parS DNA, 0.455:
RVMY

one-hybrid fitness for binding parS DNA, 0.737:
RAKA

one-hybrid fitness for binding parS DNA, 0.325:
RNMY

one-hybrid fitness for binding parS DNA, 0.969:
RTSC

one-hybrid fitness for binding parS DNA, 0.69:
RKKS

one-hybrid fitness for binding parS DNA, 0.508:
RYVA

one-hybrid fitness for binding parS DNA, 0.995:
RSCS

one-hybrid fitness for binding parS DNA, 0.832:
RMKS

one-hybrid fitness for binding parS DNA, 0.997:
RVMS

one-hybrid fitness for binding parS DNA, 0.619:
RNVG

one-hybrid fitness for binding parS DNA, 0.298:
RTCM

one-hybrid fitness for binding parS DNA, 0.678:
RNMT

one-hybrid fitness for binding parS DNA, 0.407:
RSCN

one-hybrid fitness for binding parS DNA, 0.515:
RCEA

one-hybrid fitness for binding parS DNA, 0.387:
RYAN

one-hybrid fitness for binding parS DNA, 0.968:
RSHC

one-hybrid fitness for binding parS DNA, 0.95:
RVMC

one-hybrid fitness for binding parS DNA, 0.522:
RYYA

one-hybrid fitness for binding parS DNA, 0.855:
RKCS

one-hybrid fitness for binding parS DNA, 0.551:
RGDS

one-hybrid fitness for binding parS DNA, 0.994:
RIIS

one-hybrid fitness for binding parS DNA, 0.962:
RLVC

one-hybrid fitness for binding parS DNA, 1:
RCHC
RFCS
RACS

one-hybrid fitness for binding parS DNA, 0.67:
RRCS

one-hybrid fitness for binding parS DNA, 0.535:
RYSA

one-hybrid fitness for binding parS DNA, 0.317:
RKKH

one-hybrid fitness for binding parS DNA, 0.567:
RLEA

one-hybrid fitness for binding parS DNA, 0.793:
RYKA

one-hybrid fitness for binding parS DNA, 0.982:
RTLC
RTYC

one-hybrid fitness for binding parS DNA, 0.868:
RNMS

one-hybrid fitness for binding parS DNA, 0.347:
RSCM

one-hybrid fitness for binding parS DNA, 0.424:
RTYN

one-hybrid fitness for binding parS DNA, 0.971:
RVMG

one-hybrid fitness for binding parS DNA, 0.46:
RYCA

one-hybrid fitness for binding parS DNA, 1.04:
RCLS
RMVS

one-hybrid fitness for binding parS DNA, 0.36:
RKVN

one-hybrid fitness for binding parS DNA, 0.791:
RHDT

one-hybrid fitness for binding parS DNA, 0.243:
RVMF

one-hybrid fitness for binding parS DNA, 1.02:
RICS

one-hybrid fitness for binding parS DNA, 0.885:
RVMT

one-hybrid fitness for binding parS DNA, 0.287:
RVMM

one-hybrid fitness for binding parS DNA, 0.917:
RTCT

one-hybrid fitness for binding parS DNA, 0.835:
RLKC

one-hybrid fitness for binding parS DNA, 0.862:
RGNS

one-hybrid fitness for binding parS DNA, 0.496:
RYIA

one-hybrid fitness for binding parS DNA, 1.03:
RLCS

one-hybrid fitness for binding parS DNA, 0.302:
RKCN

one-hybrid fitness for binding parS DNA, 0.399:
RLKM

one-hybrid fitness for binding parS DNA, 0.878:
RKFC
RKAC

one-hybrid fitness for binding parS DNA, 1.01:
RSLS
RCCS
RMCS

one-hybrid fitness for binding parS DNA, 0.979:
RMHC

one-hybrid fitness for binding parS DNA, 0.554:
RYWA
RQEA

one-hybrid fitness for binding parS DNA, 0.476:
RAEA
RSEA

one-hybrid fitness for binding parS DNA, 0.252:
RTCF

one-hybrid fitness for binding parS DNA, 0.388:
RVMN

one-hybrid fitness for binding parS DNA, 0.223:
RCCP
RSCH

one-hybrid fitness for binding parS DNA, 0.802:
RREA

one-hybrid fitness for binding parS DNA, 0.899:
RYAT

one-hybrid fitness for binding parS DNA, 0.362:
RMCM

one-hybrid fitness for binding parS DNA, 0.941:
RNKG

one-hybrid fitness for binding parS DNA, 0.385:
RAKF

one-hybrid fitness for binding parS DNA, 0.99:
RTCS

one-hybrid fitness for binding parS DNA, 0.819:
RNMG

one-hybrid fitness for binding parS DNA, 0.232:
RTLH
